Bioassay records from PubChem.
TSHR antagonist – Antagonists of the Thyroid Stimulating Hormone Receptor: HTS campaign | 330,000 compounds, 0.2% hits | AID 504810, 2011 | TSHR-expressing cells, TSH-stimulated cAMP HTRF, 2 h; hits give low values | activity change, negative = inhibition, % at 11.5 µM | Thyrotropin receptor (Homo sapiens), P16473;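 active = activity change below a set negative limit, meaning inhibition stronger than a set level, cut at about -70% in these data; inconclusive = activity change between two set negative limits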
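Competitive HTRF cAMP read-out (cryptate anti-cAMP antibody, cAMP-d2; 30 min, room temperature) in freshly harvested TSHR cells. Compounds added before TSH at EC80 (4nM final), followed by 2 hours' incubation at 37 deg C.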
RORg inh – qHTS for inhibitors of ROR gamma transcriptional activity; Drosophila S2 Gal4-RORgamma UAS-luciferase reporter, 20 h; Potency, µM (top dose mostly 53.6 µM), inactives show top-dose activity change, negative = inhibition, hits mostly inhibitors; 310,000 compounds, 5.4% hits; AID 2551, 2010; also: potency is read from the fitted curve at half-maximal effect; nearly all actives have a fitted effect of over 60% in size
Target sequence (P51450 whole entry, looked up, the tested form may be a part): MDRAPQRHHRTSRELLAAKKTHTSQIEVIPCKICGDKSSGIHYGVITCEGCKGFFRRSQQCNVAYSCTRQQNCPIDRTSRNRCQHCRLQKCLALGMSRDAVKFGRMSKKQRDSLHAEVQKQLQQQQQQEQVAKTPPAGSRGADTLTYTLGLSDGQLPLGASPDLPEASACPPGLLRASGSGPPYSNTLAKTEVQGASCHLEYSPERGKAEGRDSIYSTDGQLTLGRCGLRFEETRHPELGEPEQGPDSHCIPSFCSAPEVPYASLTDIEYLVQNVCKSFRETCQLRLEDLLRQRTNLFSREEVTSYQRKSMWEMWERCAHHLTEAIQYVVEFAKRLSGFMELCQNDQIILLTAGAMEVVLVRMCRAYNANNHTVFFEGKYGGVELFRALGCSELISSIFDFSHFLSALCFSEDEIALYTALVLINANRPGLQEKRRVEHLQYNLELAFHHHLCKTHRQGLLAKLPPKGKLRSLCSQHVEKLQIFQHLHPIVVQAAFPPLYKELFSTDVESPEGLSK
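Stable Schneider cell line, Gal4 DNA-binding domain fused to ROR gamma, UAS-luciferase. Cmpd 1 hr RT → CuSO4 700 uM final → 20 hr RT → luciferase reagent 10 min → luminescence.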
ELG1 DNA repair – qHTS screen for small molecules that inhibit ELG1-dependent DNA repair in human embryonic kidney (HEK293T) cells expressing luciferase-tagged ELG1. HEK293T ELG1-luciferase reporter, luminescence, 16 h; DNA damage induced by 5-fluorouridine. Potency, µM (highest dose often 46.1 µM), for the others: at the top dose activity change, negative = inhibition, actives largely listed as inhibitors. 330,000 compounds, 2.3% hits. AID 504467, 2011; also: potency is read from the fitted curve at half-maximal effect; nearly all actives have a fitted effect of over 55% in size
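5-Fluorouridine DNA damage + compound/DMSO, 2,000 cells/well, 16 h, 37 °C/5% CO2. ONE-Glo, 30 min RT, luminescence. Readout = decrease in reporter signal.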
VP16 counter – VP16 counterscreen qHTS for inhibitors of ROR gamma transcriptional activity | Drosophila S2 Gal4-VP16 UAS-luciferase, luminescence, 20 h | Potency, µM (doses to about 53.6 µM), for the others: top-dose activity, negative = inhibition, actives largely listed as inhibitors | 310,000 compounds, 3.5% hits | AID 2546, 2010;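 also: Gal4-VP16 expression switched on by copper sulfate through the metallothionein promoter; potency is read from the fitted curve at half-maximal effect; nearly all actives have a fitted effect of over 50% in size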
B2AR arrestin – qHTS assay of beta-arrestin-biased ligands of beta2-adrenergic receptor; 330,000 compounds, 0.02% hits; beta-arrestin recruitment to beta2AR, cell-based reporter; Potency, µM (doses to about 46.1 µM), inactives show at the top dose activation, usual class: activators; Beta-2 adrenergic receptor (Homo sapiens), P07550; AID 492947, 2010;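 also: potency is read from the fitted curve at half-maximal effect; 0% = DMSO controls and full agonism = EC100 isoproterenol or metaproterenol; nearly all actives have a fitted effect of over 65% in size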
* hit, by the source's call; ? = inconclusive; . = not tested or not shown; [ ] = another dose, or the depositor's remark. In the library only some 7.5% were active in any assay of this set; here they are far more common. Unless noted, calls follow the shape of the dose curve; as a rule, active = well fitted curve in the direction sought with a large enough effect; inconclusive = small, poorly fitted or top-dose-only effect, or another doubt; inactive = no such curve, though single readings can be large; an effect the other way counts as inactive or inconclusive. Unless noted, % is scaled to controls: 0 for no effect and ±100 for the full control effect.

SMILES	TSHR antagonist	RORg inh	ELG1 DNA repair	VP16 counter	B2AR arrestin
COCCn1c(-c2ccc(Br)cc2)csc1=Nc1cccnc1	-9	0%	12µM*	-13%	0%
Cc1cc(NC(=O)CS(=O)(=O)c2cn(Cc3ccc(F)cc3)c3ccccc23)no1	-11	?	?	?	-1%
O=C(N=C1SC2CS(=O)(=O)CC2N1c1ccc(F)cc1)C1CC1 (centres undefined)	-109*	2%	21%	-3%	0%
N[C@@]1(C(=O)O)CO[C@H]2[C@H](C(=O)O)[C@H]21	.	2%	.	-3%	.
CCOc1ccc2nc(NCCNC(=O)c3cc(OC)c(OC)c(OC)c3)c(C#N)cc2c1	2	5%	13µM*	-11%	-1%
OCCN1CCN(CC(O)C(F)(F)F)CC1 (centres undefined)	11	4%	-3%	5%	0%
CCOc1ccc(N2CC(C(=O)N3CCN(C(=O)c4ccco4)CC3)CC2=O)cc1 (centres undefined)	-34	31%	11%	7%	0%
CCCCOc1ccc(CNC(=S)N/N=C/c2ccc(OC)c(OC)c2)cc1	26	4.5µM*	8.2µM*	2.5µM*	-1%
CC(C)OCc1c(C(=O)OC/C(O)=C(\C#N)c2nc3ccccc3[nH]2)oc2ccccc12	-5	-40%	20%	-21%	0%
CCC[C@@H]1NC(=O)[C@@H](NC(C)=O)CSSC[C@@H](C(N)=O)NC(=O)CNC(=O)[C@H](Cc2c[nH]c3ccccc23)NC(=O)[C@H](CCCN=C(N)N)NC(=O)[C@H](Cc2ccc3ccccc3c2)NC(=O)[C@H](Cc2cnc[nH]2)NC(=O)[C@H](CCCN=C(N)N)NC1=O	.	19%	.	4%	.
CCOC(=O)Cc1c(C)nc2c(-c3ccc(Cl)cc3)c(C)[nH]n2c1=O	-21	6.3µM*	-4%	6.3µM*	0%
O=C(OCC(=O)N1CCc2ccccc2C1)c1cccnc1Cl	0	?	?	-15%	0%
CC[C@H]1CCCCc2ccccc2[C@@H](C(=O)C[C@@H](O)CC(C)=O)OC1=O	-7	.	-11%	.	0%
CC(C)CCOc1cccc(OCC(=O)Nc2ccncc2)c1	-33	?	?	8.9µM*	0%
CCc1ccc2nc(N(CCCN(C)C)C(=O)c3ccc(C(=O)c4ccccc4)cc3)sc2c1	-4	?	13%	?	-1%
CCOc1ccc(NC(=O)c2ccccn2)cc1	3	7.1µM*	?	4.5µM*	-2%
CCc1ccccc1NC(=O)c1ccc([N+](=O)[O-])s1	-4	14µM*	12µM*	6%	0%
CC=C1COC(C(=O)NCCOCCO)(C(F)(F)F)C=C1C=C(C)C (centres undefined)	.	-25%	.	-10%	.
Cc1ccc(-c2nc3ccccc3nc2NN)cc1	-4	-39%	?	-6%	0%
CO[C@]1(C2=NCCN2)COc2ccccc2O1	.	-1%	.	6%	.
CC(Cc1ccccc1)C(=O)NCCc1c[nH]c2ccccc12 (centres undefined)	.	?	.	-15%	.
Cc1c(C(=O)N2CCN(c3ccc([N+](=O)[O-])cc3)CC2)oc2ccccc12	-18	.	11µM*	.	-1%
CNC(=S)N/N=C(\C)c1ccc(-n2ccnc2)cc1	1	8.9µM*	?	?	0%
O=C(c1cc(C(F)(F)F)cc(C(F)(F)F)c1)N1CCC[C@@]2(CCN(Cc3nccs3)C2)C1	.	-9%	.	15%	.
COc1ccc([C@]23Cc4ccccc4C(O2)C2=C(O3)C(=O)c3ccccc3C2=O)cc1	.	0%[10 µM]	.	-12%[10 µM]	1%[9.22 µM]
SMILES	TSHR antagonist	RORg inh	ELG1 DNA repair	VP16 counter	B2AR arrestin
Cc1nc([N+](=O)[O-])c(Br)n1CC(=O)c1ccc(Br)cc1	8	11µM*	0%	?	0%
C=C(COC)C1=CCC(C(=O)OC)(C(=O)OC)[C@@H](C[N+](=O)[O-])c2ccccc21	.	-19%	.	-12%	.
Cc1ccc(NC(=O)N2CCCC2)cc1Cl	41	-12%	?	-1%	0%
O=C1CS/C(=N/N=C\c2ccn[nH]2)N1	15	10µM*	-16%	?	-1%
O=C(CN1C(=O)S/C(=C\c2cccc(Cl)c2)C1=O)NC1C=CS(=O)(=O)C1 (centres undefined)	-5	7.9µM*	4%	-1%	0%
CC(C)(C)C(=O)c1sc2nc(-c3cccs3)cc(C(F)(F)F)c2c1N	38	10µM*	10%	-9%	0%
Cn1cc(C(=O)c2ccc(Cl)cc2Cl)cc1C(=O)N/N=C(\N)COc1ccc(Cl)cc1	-7	1.4µM*	18µM*	3.5µM*	0%
CCOc1cccc(/C=N/NC(=O)c2ccc3c(c2)OCCO3)c1O	-11	0.4µM*	?	0.63µM*	0%
O=C(CCC(=O)Nc1ccc(Cl)cc1)N/N=C/c1ccc2c(c1)OCO2	-72*	-14%	?	14µM*	0%
Cc1c(Cl)cccc1NC(=S)N(CCCN1CCOCC1)Cc1cccs1	-5	10µM*	-1%	?	0%
CCN1C(=O)/C(=C/c2ccc(N3CCCC3)cc2)NC1=S	-11	0.79µM*	?	-86%	0%
CCOC(=O)N1CCC(NC(=O)CSCc2nc(-c3sccc3C)oc2C)CC1	4	-1%	?	1%	0%
CCN(CC)CCNC(=O)C(=O)Nc1ccc2c(c1)N(S(=O)(=O)c1cccs1)CCC2	-5	.	-3%	.	-1%
S=C(c1ccc(N2CCCC2)c(Br)c1)N1CCCCC1	-5	20µM*	?	-22%	0%
COc1ccc(C(=O)/C(C#N)=N/Nc2ccc([N+](=O)[O-])cc2)cc1	-41	5.6µM*	1.3µM*	3.5µM*	0%
Fc1ccc(-[n+]2nc(Nc3ccccc3)sc2-c2cccc(Cl)c2Cl)cc1	25	8.9µM*	-15%	?	0%
CCOC(=O)c1cccc(C(=O)Nc2nc3ccc(OC)cc3s2)n1	-9	11µM*	?	?	0%
O=C(O)c1cc(-c2ccc3c(c2)OCO3)nc2ccccc12	-5	-5%	?	-12%	0%
COc1ccc(NC(=S)NC(=O)/C=C/c2cccs2)cc1	-10	3.5µM*	28%	?	0%
N#C/C(=C\c1cccc(O)c1)C(=O)N1CCCCC1	6	6%[1.91 µM]	?	-27%	0%
COc1cccc(-c2nnc(SCC(=O)Nc3cc(C)on3)o2)c1	-1	13µM*	?	-19%	-1%
C/C(=C\C(=O)O)C(=O)Nc1nccs1	-3	-1%	3%	6%	4%
OC[C@@H](O)C(O)[C@H](O)[C@@H](O)CO (some centres undefined)	.	9%	.	-9%	.
N#Cc1ccc(COC(=O)CN2C(=O)NC3(CCCC3)C2=O)cc1	7	.	-5%	.	0%
O=C(Nc1ccc(Cl)cc1)N1CCc2ccccc2C1	29	0.89µM*	2%	?	7%
